Measurements as given in PubChem BioAssay (EPA / NIEHS).
Inconclusive results are not listed. The source made the active and inactive calls. The calls were made as follows: active = hit-call score of the fitted dose curve at least 0.9, where 1 is the maximum; inconclusive = response in the unintended direction; inactive = score below 0.9.

read-out: alkyl and aryl transferase (GSTA2), GSTA2 (gene 2939); assay: CLD_GSTA2_24hr: CellzDirect (CLD) Gene Expression Assay for alkyl and aryl transferase (GSTA2) at 24 hours (AID 2283693)
Protocol: CLD_24hr is a cell-based, multiplexed-readout assay that uses hepatocyte, a human liver primary cell, with measurements taken at 24 hours after chemical dosing in a 96-well plate.CLD_GSTA2_24hr is one of 16 assay component(s) measured or calculated from the CLD_24hr assay. It is designed to make measurements of mRNA induction, a form of inducible reporter, as detected with chemiluminescence signals by Quantitative Nuclease Protection Assay (qNPA) technology.Data from the assay component CLD_GSTA2_24hr was analyzed at the endpoint, CLD_GSTA2_24hr, in the positive analysis fitting direction relative to DMSO as the negative control and baseline of activity. Using a type of inducible reporter, gain-of-signal activity can be used to understand changes in the reporter gene as they relate to the gene GSTA2. Furthermore, this assay endpoint can be referred to as a primary readout. To generalize the intended target to other relatable targets, this assay endpoint is annotated to the transferase intended target family, where subfamily is alkyl and aryl transferase.
Human hepatocyte cultures were treated daily for two consecutive days with fresh dosing solutions containing appropriate concentrations of the 320 ToxCast chemicals (chemical identities were blinded to CellzDirect and other ToxCast collaborators), vehicle control (0.2% DMSO), and positive control inducers as summarized in Table 1. Due to the large number of treatment groups and chemicals examined, the ToxCast chemicals were divided into two groups (spanning two independent cultures of hepatocytes from separate donor preparations (Hu778: ToxCast plates 1 and 2; Hu776: ToxCast plates 3 and 4). Each preparation of human hepatocyte cultures was treated with respective vehicle control, medium only control, set of six positive controls/reference chemicals for the five hepatic receptor pathways, and a subset of eight of the ToxCast chemicals (indoxacarb, pyrithiobac-sodium, norflurazon, cyhalofop-butyl, methomyl, thiram, acetochlor, and propiconazole). These replicate data, coupled with internal replicates designed within the blinded ToxCast chemical library, provided additional data to evaluate interindividual differences between hepatocyte preparations and their potential impact on chemical profiles.Cell morphology and integrity were evaluated using phase-contrast microscopy as an indicator of hepatocyte cell health (Tyson & Green, 1987). Cultures for each treatment group (i.e., media, vehicle [0.2% DMSO], positive control inducers [multiple concentrations], and the ToxCast chemicals [multiple concentrations]) were observed and cell morphology was assessed relative to vehicle control cultures at each harvest time point (0, 6, 24, or 48 h). […] Images were evaluated at the conclusion of the study to assess changes in cell integrity and account for the effects of chemical exposure on uncharacteristic changes in concentration-dependent gene expression profiles. The results from these determinations of apparent cytotoxicity were annotated (yes/no) alongside the corresponding qNPA data for reference.At the conclusion of each treatment period, hepatocyte cultures (96-well) were washed with 1 volume of HBSS, lysed by addition of 25 ul ArrayPlate lysis buffer (HTG, Tucson, AZ), and 70 ul/well of Denaturation Oil, denatured by incubation at 95C for 10 min, and frozen at approximately -70C until analysis by nuclease protection assay (qNPA) (Roberts et al., 2007). For qNPA analysis, cell lysates were thawed at 50C for approximately 30 min, qNPA probes were added, and samples were incubated at 95C for 10 min to begin the detection process by denaturing the target RNA, dissociating the duplexes and secondary structure hybridization. At the conclusion of the hybridization period, S1 nuclease reagent was added to each sample to digest all nonprotected nucleotides at 50C for 60-90 min. […]

Row | Structure (SMILES) | outcome
1 | CC(C)N(C(=O)SCC(Cl)=C(Cl)Cl)C(C)C | inactive
2 | CCCOCC(=Nc1ccc(Cl)cc1C(F)(F)F)n1ccnc1 | inactive
3 | COc1cc(OC)nc(Sc2cccc(Cl)c2C(=O)O)n1 | inactive
4 | CN(C)[C@@H]1C(=O)C(C(N)=O)=C(O)[C@@]2(O)C(=O)C3=C(O)c4c(O)cccc4[C@@](C)(O)[C@H]3[C@H](O)[C@@H]12 | inactive
5 | N#CSCSC#N | inactive
6 | CCCCOC(=O)c1ccccc1C(=O)O | inactive
7 | CC1=NNC(=O)N(/N=C/c2cccnc2)C1 | inactive
8 | Nc1nc(N)nc(NC2CC2)n1 | inactive
9 | C#CCC1=C(C)C(OC(=O)C2C(C=C(C)C)C2(C)C)CC1=O (stereo not given) | inactive
10 | COP(=O)(OC)OC(Br)C(Cl)(Cl)Br (stereo not given) | inactive
11 | CCOC(=O)CC(SP(=O)(OC)OC)C(=O)OCC (stereo not given) | inactive
12 | COP(=O)(OC)SCn1c(=O)oc2cc(Cl)cnc21 | inactive
13 | CCOP(=S)(OCC)Oc1ccc2c(C)c(Cl)c(=O)oc2c1 | inactive
14 | CCOP(=S)(OCC)SCCSCC | inactive
15 | CCCCOC(=O)[C@@H](C)Oc1ccc(Oc2ccc(C#N)cc2F)cc1 | inactive
16 | CCc1cccc(CC)c1N(COC)C(=O)CCl | inactive
17 | CCCOc1nn(C(=O)NS(=O)(=O)c2ccccc2C(=O)OC)c(=O)n1C | inactive
18 | CCC(CC)Nc1c([N+](=O)[O-])cc(C)c(C)c1[N+](=O)[O-] | inactive
19 | C[Si](Cn1cncn1)(c1ccc(F)cc1)c1ccc(F)cc1 | inactive
20 | CCCCN(CC)c1c([N+](=O)[O-])cc(C(F)(F)F)cc1[N+](=O)[O-] | inactive

Row | Structure (SMILES) | outcome
21 | S=C1NCCN1 | inactive
22 | CSc1nnc(C(C)(C)C)c(=O)n1N | inactive
23 | CSc1nc(NC(C)C)nc(NC(C)C)n1 | inactive
24 | CSC1=N[C@@](C)(c2ccccc2)C(=O)N1Nc1ccccc1 | inactive
25 | COc1ccc(C(=CC(=O)N2CCOCC2)c2ccc(Cl)cc2)cc1OC | inactive
26 | COP(=O)(OC)C(O)C(Cl)(Cl)Cl (stereo not given) | inactive
27 | CCOP(=S)(OCC)OC(Cl)C(Cl)(Cl)Cl (stereo not given) | inactive
28 | CCNc1nc(Cl)nc(NC(C)(C)C#N)n1 | inactive
29 | CNC(=O)ON=C(C)SC | inactive
30 | CON=C(C(=O)OC)c1ccccc1CON=C(C)c1cccc(C(F)(F)F)c1 | inactive
31 | CNC(=O)Oc1cccc2c1OC(C)(C)O2 | inactive
32 | CCOP(=O)(OCC)Oc1cc(C)nc(C(C)C)n1 | inactive
33 | CN(C)C(=O)Nc1cccc(C(F)(F)F)c1 | inactive
34 | C=C(C)[C@H]1Cc2c(ccc3c2O[C@@H]2COc4cc(OC)c(OC)cc4[C@@H]2C3=O)O1 | inactive
35 | CC(C1CC1)C(O)(Cn1cncn1)c1ccc(Cl)cc1 (stereo not given) | inactive
36 | C[N+]1(C)CCCCC1 | inactive
37 | CCOP(=S)(Oc1cnc(C(C)(C)C)nc1)OC(C)C (stereo not given) | inactive
38 | Nc1c(Cl)cc([N+](=O)[O-])cc1Cl | inactive
39 | CCOP(=S)(OCC)Oc1cc(C)nc(C(C)C)n1 | inactive
40 | CNC(=O)ON=C(SC)C(=O)N(C)C | inactive
